Source: PubChem (National Center for Advancing Translational Sciences (NCATS))
ELG1 genotox = inducers of genotoxicity in HEK293T ELG1-luciferase cells. 330,000 tested, 1.3% active. Potency, µM (titrated, usually from 46 µM), inactives show at the highest dose activity change, positive = activation, usual class: activators. AID 504466. HEK293T ELG1-luciferase reporter, luminescence, 16 h; further: % of control where 0% means no effect; nearly all actives have a fitted effect of over 60% in size
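Step 1: seed 2,000 HEK293T ELG1-luciferase cells per well. Step 2: add compound or DMSO, incubate 16 hr at 37 °C. Step 3: ONE-Glo, 30 min at room temperature, read luminescence.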
NPC1 promoter act = activates the NPC1 promoter; Huh7 NPC1 promoter luciferase reporter, 24 h; Potency, µM (doses to about 9.22 µM), for the others: top-dose activation, most hits filed as activators; 320,000 tested, 2.4% active; further: % of control where 0% means no effect; nearly all actives have a fitted effect of over 60% in size
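Huh7 cells stably carrying NPC1 promoter–luciferase, plated in Opti-MEM with 10% FBS for 2 h, were exposed to compound in DMSO for 24 h at 37 °C; luciferase reagent was added for 10 min and luminescence read.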
SMN2 splice enh = increases expression of the SMN2 splice variant; HEK293 SMN2-luciferase splicing reporter, luminescence, 30-36 h; Potency, µM (titrated, usually from 46.1 µM), without a hit: top-dose activity change, positive = activation, hits mostly activators; 210,000 tested, 2.8% active; further: % of control where 0% means no effect; nearly all actives have a fitted effect of over 55% in size
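HEK293 cells carry an SMN2 […]–luciferase reporter in which exon 7 inclusion puts luciferase in frame. Cells were plated 10-12 h before compound addition, then incubated 30-36 h at 37C. ONE-Glo luminescence was read; sodium butyrate at 4.5 mM final served as control.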
p53 reactivator = mutant p53 re-activation in reporter cells. AID 504706. Potency, µM (top dose mostly 92.2 µM), for inactives: at the top dose activity change, positive = activation, actives largely listed as activators. 320,000 tested, 0.063% active. H1299 p53-A138V BP100-luciferase reporter, luminescence, 24 h; further: % of control where 0% means no effect; nearly all actives have a fitted effect of over 45% in size
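H1299 (p53-null), stable ts p53-A138V + BP100-Luc; 1000 cells/well, Opti-MEM/10% FBS; cpd 4 pt, 1:5; 24 h, 37 deg C, 5% CO2; detection reagent 10 min RT; luminescence.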
Rab9 promoter act = Rab9 promoter activation; Huh7 Rab9 promoter-luciferase reporter, luminescence, 24 h; Potency, µM (doses to about 9.22 µM), inactives show top-dose activation, negative = inhibition, usual class: activators; 320,000 tested, 2.8% active; further: % of control where 0% means no effect; nearly all actives have a fitted effect of over 60% in size
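Stable Rab9-luc Huh7, 1500 cells/well, 2 h settle; cmpd in DMSO, 24 h, 37 °C/5% CO2; luciferase reagent 10 min RT; luminescence.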
FLuc modulator = firefly luciferase modulation, counter-screen for miR-21 project; P08659; purified FLuc, Km substrates, luminescence inhibition; Potency, µM (doses to about 57.5 µM), for inactives: top-dose activity change, negative = inhibition, actives largely listed as inhibitors; 360,000 tested, 6.9% active; AID 588342;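 further: plate controls were vehicle for no effect and reference inhibitor for full effect; nearly all actives have a fitted effect of over 55% in size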
Target sequence (P08659 whole entry, looked up): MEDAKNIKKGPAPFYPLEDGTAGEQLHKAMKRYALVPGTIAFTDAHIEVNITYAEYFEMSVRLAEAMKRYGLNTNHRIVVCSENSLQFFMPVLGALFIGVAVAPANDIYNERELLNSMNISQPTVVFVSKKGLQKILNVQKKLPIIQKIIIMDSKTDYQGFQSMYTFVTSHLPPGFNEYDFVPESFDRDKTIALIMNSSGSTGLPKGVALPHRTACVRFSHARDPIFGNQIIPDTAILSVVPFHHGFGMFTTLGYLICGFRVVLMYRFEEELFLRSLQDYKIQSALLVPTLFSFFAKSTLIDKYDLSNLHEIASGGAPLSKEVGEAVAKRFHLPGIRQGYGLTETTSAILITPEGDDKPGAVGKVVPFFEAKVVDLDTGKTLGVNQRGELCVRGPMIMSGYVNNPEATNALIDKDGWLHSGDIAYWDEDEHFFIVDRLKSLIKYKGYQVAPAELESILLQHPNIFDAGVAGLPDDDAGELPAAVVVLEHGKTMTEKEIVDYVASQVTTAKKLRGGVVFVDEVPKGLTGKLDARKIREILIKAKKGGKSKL
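Purified P. pyralis luciferase, 10 nM final, with Km-level 10 uM D-luciferin and 10 uM ATP in 50 mM Tris acetate pH 7.5, 10 mM Mg acetate, 0.01% Tween-20, 0.05% BSA; 6-point qHTS titration about 60 µM downward; luminescence read.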
Numbers without * were called inactive; ? = inconclusive; nt = no result given; [ ] = remark or other dose. Most compounds without a hit are left out; they make up all but 7.4% or so of the library. The call rests on the fitted dose curve; in most records, active means well fitted curve in the direction sought with a large enough effect; inconclusive means small, poorly fitted or top-dose-only effect, or another doubt; inactive means no such curve, though single readings can be large; an effect the other way counts as inactive or inconclusive. Potency means the concentration at half of the fitted maximal effect.

SMILES	ELG1 genotox	NPC1 promoter act	SMN2 splice enh	p53 reactivator	Rab9 promoter act	FLuc modulator
Cc1cccc(NC(=O)c2ccc3c(c2)OCCO3)c1	?	0.89µM*	nt	17%	0.63µM*	0.76µM*
Cc1ccccc1-c1cc(C(=O)N/N=C/c2cccnc2)c2ccccc2n1	2%	0%	nt	-10%	-1%	-6%
Cc1ccc(S(=O)(=O)O)cc1C	nt	nt	1%	nt	nt	nt
Cc1cc(NC(=O)c2ccccc2[N+](=O)[O-])ccc1Br	?	28%	26%	3%	?	17µM*
Cc1cc2ccccn2c1C(=O)Nc1ccccc1	?	27%	?	11%	?	11µM*
O=[N+]([O-])c1ccccc1COc1ccc(Cl)c2cccnc12	1.6µM*	0.63µM*	nt	nt	0.28µM*	0.54µM*
COc1ccc(C)cc1NC(=O)CN1c2ccccc2S(=O)(=O)c2ccccc21	nt	nt	nt	nt	nt	-6%
CCCn1c(N)c(N(CCOC)C(=O)c2ccc(N(C)S(=O)(=O)c3ccc(C)cc3)cc2)c(=O)[nH]c1=O	3%	17%	nt	-4%	-1%	9%
O=C(Nc1cccc(C(=O)O)c1)Nc1ccc2c(c1)OCO2	-21%	?	nt	-27%	?	0.11µM*
C#CCOC(=O)Nc1cccn(Cc2c(Cl)cccc2Cl)c1=O	-3%	-21%	8%	4%	-6%	17µM*
Cc1ccc(C2=NN(CC(=O)NCCN(CC(C)C)CC(C)C)C(=O)CC2)cc1	-5%	-1%	nt	1%	0%	3%
CC1(c2ccc(OC(F)F)cc2)NC(=O)N(CC(=O)Nc2ccccc2)C1=O (stereo not given)	8%	-3%	nt	15%	3%	-8%
Cc1cc(C(=O)O)ccc1N=Cc1c(O)ccc2ccccc12	1%	10%	nt	nt	-4%	0.76µM*
CCN1CCN(C(=O)Nc2ccc(Cc3ccc(NC(=O)N4CCN(CC)CC4)cc3)cc2)CC1	-5%	1%	7%	1%	11%	13µM*
CCCSc1nc2c(cnn2-c2ccccc2)c(=O)n1N	?	4.5µM*	nt	?	0.79µM*	5.4µM*
CCCCOc1cccc(-c2cc(C(=O)NNC(=S)NCC)c3ccccc3n2)c1	?	7%	21%	31%	16%	1.5µM*
Cc1cc(C)c2oc(C(=O)Nc3sc4c(c3C(=O)NCc3ccco3)CCC4)cc(=O)c2c1	nt	nt	11%	nt	nt	-2%
CCc1ccc(OCC(=O)N2c3ccccc3CCc3ccccc32)cc1	-5%	1%	nt	10%	-1%	-2%
O=c1sc(N2CCN(c3ccc(F)cc3)CC2)nc2ccsc12	?	?	?	?	?	8.5µM*
O=C(Nc1ccc(-c2nc3ccc(NC(=O)c4cccs4)cc3[nH]2)cc1)c1cccs1	13µM*	-5%	10µM*	1%	-13%	-11%
C/C(C[n+]1ccccc1)=N\N=C(N)N	nt	nt	-10%[9.22 µM]	nt	nt	nt
CC(=O)c1ccc(NC(=O)c2sc3nc(C)c(C)c(C)c3c2N)cc1	3.7µM*	0.56µM*	nt	?	0.79µM*	0.48µM*
Cc1ccc(C(=O)Nc2ccc3c(c2)OCCO3)c(C)c1	?	0.089µM*	nt	nt	0.089µM*	0.3µM*
O=C(CSc1nnc(NC(=O)c2cccc(F)c2)s1)NC1CCCC1	16%	17%	nt	15%	18%	6µM*
COc1ccc(NC(=O)c2cc(Br)ccc2Cl)c([N+](=O)[O-])c1	5%	-3%	-10%	3%	-3%	4%
SMILES	ELG1 genotox	NPC1 promoter act	SMN2 splice enh	p53 reactivator	Rab9 promoter act	FLuc modulator
CC(C)=CC[C@@H](O)C1=CC(=O)c2c(O)ccc(O)c2C1=O	nt	nt	-99%	nt	nt	nt
Cc1[nH]n(-c2cccc([N+](=O)[O-])c2)c(=O)c1-c1ccccc1	9%	2%	-8%	6%	-5%	?
CN(Cc1cc(Br)cc(Br)c1O)Cc1c(O)ccc2ccccc12	nt	nt	-3%[9.22 µM]	nt	nt	nt
COc1ccc(-c2c(C)c3ccc(OCC(C)=O)cc3oc2=O)cc1	-6%	2.8µM*	?	19%	2.2µM*	24µM*
COc1ccc(-c2csc(NC(=O)c3ccccc3F)n2)cc1	8%	1%	nt	nt	5%	?
Cc1cccc(N(C)S(=O)(=O)c2c(C(=O)N3CCCCCC3)c(C)n(C)c2C)c1	nt	nt	nt	nt	nt	3%
Clc1ccc(Cc2nc(-c3ccncc3)no2)cc1	7%	-3%	nt	-2%	5%	-13%
C[C@H]1Cc2c(-c3ccccc3)nc3c(c2CO1)CN(C(=O)c1ccco1)CC3	nt	nt	3%[9.22 µM]	nt	nt	nt
CCn1c2c(c(=O)n3ncc(C(=O)Nc4ccc(C(=O)OC)cc4)c13)CN(Cc1ccc(OC)cc1)CC2	nt	nt	nt	nt	nt	-18%
Cc1ccc(S(=O)(=O)N2CCN(C(=O)CN3C(=O)CNC3=O)CC2)cc1	1%	0%	nt	5%	-6%	1%
O=C(c1cccnc1)N1CCN(c2ccc(Cl)cc2)CC1	-1%	1%	0%	8%	1%	-1%
CC/C(C)=N/Nc1nc(-c2cc3cccc(OC)c3oc2=O)cs1	?	2.2µM*	nt	16%	1.8µM*	8.5µM*
C/C=C/c1ccc(OCCCCOc2ccc(OC)cc2)c(OC)c1	-4%	-3%	-11%	5%	0%	0%
COC(=O)c1c(NC(=O)CCCOc2cccc(C)c2)sc2c1C(C(=O)OC)CC2 (stereo not given)	nt	nt	-27%	nt	nt	?
CC(=O)c1cccc(NC(=O)c2ccc3c(c2)OCO3)c1	16%	?	nt	13%	?	27µM*
O=C1OC(=O)c2c(Cl)c(Cl)c(Cl)c(Cl)c21	nt	nt	1%	nt	nt	nt
O=C(O)CCC(=O)Nc1ccc(-n2ccc(C(F)(F)F)n2)cc1	15%	-1%	nt	nt	-1%	-4%
COc1ccc(C(=O)/C=C/Nc2cc(C)ccn2)cc1	?	0.4µM*	nt	8%	0.32µM*	0.48µM*
O=C(Nc1ccc(F)cc1)c1csc(Cc2ccccc2)n1	6%	?	1%	?	?	5.4µM*
Cc1occc1C(=O)N/N=C/C(Br)=C/c1ccccc1	?	1.8µM*	8.9µM*	18%	0.89µM*	2.7µM*
COc1cc(O)c2c(=O)c3c(O[C@H]4O[C@@H](CO)[C@H](O)[C@@H](O)[C@@H]4O)ccc(O)c3oc2c1	1%	nt	nt	9%	nt	nt
O=C(O)c1ccc2nc(-c3cc4cccc(O)c4oc3=O)[nH]c2c1	nt	10%	nt	nt	24%	0.85µM*
